Laboratory results reported in PubChem BioAssay.
Records with an inconclusive call do not appear. The source made the active and inactive calls. Unless noted, no stated cut-off is given here; in the data, active means response above about 15%; inactive means the rest.

Tests used:
[1] = rapamycin-like changes in RPL19A-GFP expression – cell-based, S. cerevisiae, multiplex flow cytometry, primary screen (AID 1862; in the data active means percent of DMSO control GFP below about 86%;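 further: lower values mimic rapamycin by blocking the RPL19A rise seen in DMSO cells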); conditions: S. cerevisiae RPL19A-GFP strain, flow cytometry fluorescence, 3 h; at 10 µM; stronger effect = lower value
[2] = TOR pathway GLN3 branch reporter MEP2-GFP changes – S. cerevisiae, multiplex flow cytometry, primary screen (AID 1867;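 active means GFP response, as percent of the DMSO control, above the screen-wide mean plus 3 SD, about 139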;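 further: median GFP channel fluorescence of barcode-gated MEP2-GFP cells measured by flow cytometry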); conditions: S. cerevisiae MEP2-GFP strain, 3 h, at 10 µM, stronger effect = higher value, 100% means same as DMSO wells
[3] = TOR pathway RTG branch CIT2 reporter changes – S. cerevisiae, GFP fusion, multiplex flow cytometry, primary screen (AID 1870;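 active means percent response above a set limit, the screen-wide mean plus 3 SD, cut at about 130% in these data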;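 further: barcoded CIT2-GFP strain pooled with four other GFP strains with rapamycin as positive control; median GFP fluorescence per well over plate mean of DMSO wells so 100% = DMSO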); conditions: S. cerevisiae CIT2-GFP expression, 3 h, at 10 µM, stronger effect = higher value
[4] = TOR pathway LAP4-GFP level changes – S. cerevisiae, multiplex flow cytometry, primary screen (AID 1873;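 active means GFP signal, as percent of the solvent control, above the screen mean plus 3 SD, about 149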); conditions: S. cerevisiae LAP4-GFP expression, 3 h, at 10 µM, stronger effect = higher value
[5] = yeast AGP1-GFP level changes, GLN3 branch – cell-based, multiplex flow cytometry, S. cerevisiae, primary screen (AID 1887;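 active means GFP signal above the screen-wide mean plus 3 SD, that is over about 124.5% of the solvent control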;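 further: AGP1-GFP fusion strain of S. cerevisiae within a five-strain barcoded multiplex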); conditions: 3 h, at 10 µM, stronger effect = higher value
[6] = reduced mouse 2C T cell binding to pMHC/ICAM-1 vesicles – MLPCN validation set, flow cytometry, LFA-1/ICAM-1 modulator project, pilot screen (AID 2523;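 active means response below a set limit, under 55% cells CD8-positive and vesicle-bound, and CD8 cells' 90th-percentile brightness under 279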;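 on vesicle binding response: mean PE anti-B7-1 fluorescence of CD8+ cells relative to row control; 100% = QL9-loaded vesicles with DMSO vehicle in the same plate row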); conditions: 2C mouse CD8+ T cells, at 7 µM, stronger effect = lower value; double positive events: measured here: CD8+/vesicle+ event percentage
[7] = molecular target: Integrin beta-1 (Homo sapiens) + Integrin alpha-4 (Homo sapiens) (UniProt P13612+P05556); assay: alpha4beta1 integrin LIBS antibody binding reduction – U937 cells, HUTS-21 mAb, flow cytometry, validation set, VLA-4 allosteric modulator project, pilot screen (AID 2674;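 active means inhibition above 50%, about 3 SD of the validation set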;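 further: antibody binding induced by the VLA-4 ligand LDV present at three times its Kd; 0% = LDV ligand with antibody and no compound and 100% = antibody without LDV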); conditions: HUTS-21 LIBS mAb binding, at 6.7 µM, stronger effect = higher value, binding induced by LDV ligand
Sequence of Integrin beta-1 (Homo sapiens) + Integrin alpha-4 (Homo sapiens) (P05556 whole entry, looked up): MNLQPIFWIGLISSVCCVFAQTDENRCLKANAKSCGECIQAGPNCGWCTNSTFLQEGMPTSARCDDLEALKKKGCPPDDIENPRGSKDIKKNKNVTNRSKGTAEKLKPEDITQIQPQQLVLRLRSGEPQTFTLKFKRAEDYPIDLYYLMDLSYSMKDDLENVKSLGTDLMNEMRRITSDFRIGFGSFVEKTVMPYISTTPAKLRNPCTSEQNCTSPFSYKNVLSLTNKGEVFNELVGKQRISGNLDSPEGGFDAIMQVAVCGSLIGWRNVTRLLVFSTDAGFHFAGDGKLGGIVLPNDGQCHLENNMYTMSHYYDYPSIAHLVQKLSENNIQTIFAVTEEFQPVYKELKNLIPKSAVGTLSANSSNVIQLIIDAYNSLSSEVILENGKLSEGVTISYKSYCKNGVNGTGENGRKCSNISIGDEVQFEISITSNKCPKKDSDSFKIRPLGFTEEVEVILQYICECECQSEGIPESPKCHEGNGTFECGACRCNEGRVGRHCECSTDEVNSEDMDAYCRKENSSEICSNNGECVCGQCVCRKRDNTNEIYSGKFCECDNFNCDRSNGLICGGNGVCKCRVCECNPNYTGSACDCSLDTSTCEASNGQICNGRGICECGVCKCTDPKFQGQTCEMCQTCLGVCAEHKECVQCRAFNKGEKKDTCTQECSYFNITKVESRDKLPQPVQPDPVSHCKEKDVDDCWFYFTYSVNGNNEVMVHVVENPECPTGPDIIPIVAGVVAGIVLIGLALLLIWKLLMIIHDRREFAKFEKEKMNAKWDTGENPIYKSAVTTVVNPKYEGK
Sequence of Integrin beta-1 (Homo sapiens) + Integrin alpha-4 (Homo sapiens) (P13612 whole entry, looked up): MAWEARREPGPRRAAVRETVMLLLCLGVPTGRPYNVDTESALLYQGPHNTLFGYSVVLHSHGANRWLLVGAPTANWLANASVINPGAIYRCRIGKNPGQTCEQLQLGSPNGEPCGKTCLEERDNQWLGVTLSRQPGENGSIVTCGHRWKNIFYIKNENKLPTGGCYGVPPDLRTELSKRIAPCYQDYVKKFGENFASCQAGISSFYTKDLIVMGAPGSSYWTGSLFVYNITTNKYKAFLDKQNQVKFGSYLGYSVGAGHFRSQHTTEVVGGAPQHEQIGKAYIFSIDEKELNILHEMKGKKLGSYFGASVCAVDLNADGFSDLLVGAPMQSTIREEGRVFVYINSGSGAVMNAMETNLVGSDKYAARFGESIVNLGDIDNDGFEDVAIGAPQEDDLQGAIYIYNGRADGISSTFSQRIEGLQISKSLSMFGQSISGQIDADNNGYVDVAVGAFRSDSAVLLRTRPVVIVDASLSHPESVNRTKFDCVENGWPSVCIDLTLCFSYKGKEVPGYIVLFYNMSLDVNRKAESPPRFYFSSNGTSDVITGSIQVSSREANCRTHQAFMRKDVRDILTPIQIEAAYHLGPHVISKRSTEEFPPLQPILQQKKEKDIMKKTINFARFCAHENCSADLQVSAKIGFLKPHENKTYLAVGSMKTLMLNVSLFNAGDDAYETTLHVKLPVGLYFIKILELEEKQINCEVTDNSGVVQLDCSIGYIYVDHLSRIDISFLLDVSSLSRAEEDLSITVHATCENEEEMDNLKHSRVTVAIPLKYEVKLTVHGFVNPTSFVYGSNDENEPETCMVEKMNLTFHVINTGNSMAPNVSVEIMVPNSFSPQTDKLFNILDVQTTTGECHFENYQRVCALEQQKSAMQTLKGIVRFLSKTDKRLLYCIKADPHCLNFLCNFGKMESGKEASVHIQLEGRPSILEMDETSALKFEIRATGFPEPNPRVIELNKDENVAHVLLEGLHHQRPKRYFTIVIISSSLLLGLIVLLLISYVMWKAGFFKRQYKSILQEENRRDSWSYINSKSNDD

[8] = calorie-restriction mimetic ROS inhibitors, yeast – validation compound set, pilot screen (AID 2706;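 active means superoxide response below 65% of plate, a cut near 3 SD across the whole screen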;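 further: yeast exposed to compound for one week at 30 degrees C before staining; 100% = mean of all compound wells on the same plate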); conditions: S. cerevisiae aging, superoxide DHE fluorescence; at 10 µM; stronger effect = lower value
[9] = molecular target: Beta-adrenergic receptor kinase 1 (Homo sapiens) (UniProt P25098); assay: GRK2 binders displacing RNA aptamer, biochemical, validation, human GRK2, bead flow cytometry (AID 488806;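 active means aptamer binding inhibition above 30%, about 3 SD of noise from non-fluorescent compounds; inactive means inhibition at or below 30%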); conditions: bead-bound GRK2, FAM-aptamer displacement, at 10 µM, stronger effect = higher value
Sequence of Beta-adrenergic receptor kinase 1 (Homo sapiens) (P25098 whole entry, looked up): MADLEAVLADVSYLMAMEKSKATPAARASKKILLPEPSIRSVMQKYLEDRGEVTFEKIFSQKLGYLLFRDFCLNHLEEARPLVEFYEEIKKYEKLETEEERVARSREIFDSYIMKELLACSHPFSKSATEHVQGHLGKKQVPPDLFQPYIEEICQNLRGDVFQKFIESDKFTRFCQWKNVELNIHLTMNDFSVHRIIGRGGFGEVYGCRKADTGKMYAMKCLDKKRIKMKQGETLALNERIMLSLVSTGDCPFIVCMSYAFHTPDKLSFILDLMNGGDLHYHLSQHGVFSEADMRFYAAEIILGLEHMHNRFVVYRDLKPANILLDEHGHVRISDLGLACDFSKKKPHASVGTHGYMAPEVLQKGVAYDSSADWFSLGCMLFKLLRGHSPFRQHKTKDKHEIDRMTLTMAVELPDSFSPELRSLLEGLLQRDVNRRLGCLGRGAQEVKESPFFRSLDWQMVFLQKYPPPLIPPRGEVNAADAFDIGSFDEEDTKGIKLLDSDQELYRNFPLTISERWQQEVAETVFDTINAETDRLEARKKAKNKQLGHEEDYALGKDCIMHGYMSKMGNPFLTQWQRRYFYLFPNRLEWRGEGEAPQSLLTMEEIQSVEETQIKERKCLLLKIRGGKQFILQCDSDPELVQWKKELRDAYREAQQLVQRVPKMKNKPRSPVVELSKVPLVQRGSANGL

[10] = molecular target: Beta-2 adrenergic receptor (Homo sapiens) (UniProt P07550); assay: agonist-induced loss of surface beta2AR – cell-based, FAP fluorogen, flow cytometry, validation set, pilot screen (AID 504459;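 active means percent response above 42, roughly 3 SD of non-fluorescent test compounds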;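 further: agonist-driven loss of surface beta2AR via internalization measured by FAP dye flow cytometry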); conditions: Am2.2-beta2AR cells, at 10 µM, stronger effect = higher value
Sequence of Beta-2 adrenergic receptor (Homo sapiens) (P07550 whole entry, looked up): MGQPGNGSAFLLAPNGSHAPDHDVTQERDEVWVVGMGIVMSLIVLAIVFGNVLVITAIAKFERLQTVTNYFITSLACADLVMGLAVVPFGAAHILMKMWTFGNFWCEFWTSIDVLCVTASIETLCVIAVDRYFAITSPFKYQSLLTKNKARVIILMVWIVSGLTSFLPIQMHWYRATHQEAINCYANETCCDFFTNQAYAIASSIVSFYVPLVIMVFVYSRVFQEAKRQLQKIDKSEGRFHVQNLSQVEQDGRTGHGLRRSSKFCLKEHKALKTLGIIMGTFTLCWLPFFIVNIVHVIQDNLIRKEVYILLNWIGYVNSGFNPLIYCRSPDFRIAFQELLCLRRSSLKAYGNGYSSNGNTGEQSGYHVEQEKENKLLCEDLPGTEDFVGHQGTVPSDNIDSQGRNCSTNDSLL

[11] = molecular target: AP-2 complex subunit beta (Homo sapiens) (UniProt P63010); assay: beta-arrestin/AP2 interaction blockers – biochemical, validation set, GST-AP2 beads, flow cytometry, pilot screen (AID 504541;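 active means inhibition above 54%, about 3 SD of non-fluorescent compounds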;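 further: AP2 carries R879A mutation and is captured from E. coli lysate; bead-bound FITC arrestin peptide fluorescence measuring arrestin peptide binding to AP2; 0% = DMSO wells and 100% = excess unlabeled arrestin peptide control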); conditions: FITC arrestin peptide, at 10 µM, stronger effect = higher value, AP2 beta2 appendage fragment, R879A mutant
Sequence of AP-2 complex subunit beta (Homo sapiens) (P63010 whole entry, looked up, the tested form may be a part, one chain of several): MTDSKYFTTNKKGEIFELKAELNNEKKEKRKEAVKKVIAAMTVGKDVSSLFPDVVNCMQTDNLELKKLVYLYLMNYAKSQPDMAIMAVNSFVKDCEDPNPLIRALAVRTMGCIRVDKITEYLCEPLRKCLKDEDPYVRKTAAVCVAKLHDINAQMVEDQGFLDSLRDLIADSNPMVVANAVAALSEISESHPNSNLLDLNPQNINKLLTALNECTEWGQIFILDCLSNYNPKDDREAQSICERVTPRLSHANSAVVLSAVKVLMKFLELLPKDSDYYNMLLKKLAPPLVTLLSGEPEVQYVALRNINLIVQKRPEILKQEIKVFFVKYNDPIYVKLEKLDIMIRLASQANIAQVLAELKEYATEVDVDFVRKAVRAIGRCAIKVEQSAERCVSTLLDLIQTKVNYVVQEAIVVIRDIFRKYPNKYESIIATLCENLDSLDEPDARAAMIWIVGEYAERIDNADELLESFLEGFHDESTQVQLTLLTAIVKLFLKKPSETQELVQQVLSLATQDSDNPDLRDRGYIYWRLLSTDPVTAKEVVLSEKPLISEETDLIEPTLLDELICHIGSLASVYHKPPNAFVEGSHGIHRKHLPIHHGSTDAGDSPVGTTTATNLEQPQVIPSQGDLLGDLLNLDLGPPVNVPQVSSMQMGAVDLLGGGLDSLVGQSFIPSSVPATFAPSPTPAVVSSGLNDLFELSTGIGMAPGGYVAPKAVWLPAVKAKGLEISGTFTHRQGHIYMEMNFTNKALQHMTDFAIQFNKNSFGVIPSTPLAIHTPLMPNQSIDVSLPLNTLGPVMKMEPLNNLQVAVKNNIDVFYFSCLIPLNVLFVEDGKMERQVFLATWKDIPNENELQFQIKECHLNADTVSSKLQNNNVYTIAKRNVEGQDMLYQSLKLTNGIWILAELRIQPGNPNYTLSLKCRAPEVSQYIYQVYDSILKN

[12] = cytosolic pH regulators acting via V-ATPase – S. cerevisiae, pHLuorin, HTS validation (AID 504600); conditions: V-ATPase proton transport, at 10 µM, stronger effect = higher value;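 further: plate controls were DMSO for no effect and reference compound for full effect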
[13] = tested on: anti-desmoglein-3 scFv antibody binding to human DSG3; assay: blockers of pathogenic pemphigus antibody–desmoglein-3 binding – biochemical, validation compound set, bead-based, flow cytometry, pilot screen (AID 588368;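 active means binding below the plate cutoff, the plate median minus 3 SD, with a reading above zero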;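 further: signal is the median channel fluorescence of bead-bound GFP antibody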); conditions: Protein G beads, DSG3-Fc, scFv-GFP binding, at 10 µM, stronger effect = lower value
[14] = Nile Red efflux blockade in pump-expressing yeast – validation compound set, multiplex, phenotypic, pilot screen (AID 588506;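 active means efflux inhibition above 0.42, the validation set average plus 4 SD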;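 further: Nile Red retained in cells so higher fluorescence means more efflux inhibition; 0 = negative control wells and 1 = enniatin B 25 µM full block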); conditions: S. cerevisiae pump-expressing triplex, Nile Red efflux flow cytometry; at 10 µM; stronger effect = higher value; the pumps come from Candida albicans
[15] = molecular target: ATP-binding cassette sub-family B member 6 (Homo sapiens) (UniProt Q9NP58); assay: blockers of ABCB6-driven porphyrin uptake – K562-ABCB6 cells, flow cytometry, validation set, pilot screen (AID 588550;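 active means inhibition above the screen-wide mean plus 3 SD, about 51%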;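 further: 0% = DMSO wells and 100% = benzethonium chloride 70 µM positive control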); conditions: K562-ABCB6 porphyrin accumulation, 1 h, at 10 µM, stronger effect = higher value
Sequence of ATP-binding cassette sub-family B member 6 (Homo sapiens) (Q9NP58 whole entry, looked up): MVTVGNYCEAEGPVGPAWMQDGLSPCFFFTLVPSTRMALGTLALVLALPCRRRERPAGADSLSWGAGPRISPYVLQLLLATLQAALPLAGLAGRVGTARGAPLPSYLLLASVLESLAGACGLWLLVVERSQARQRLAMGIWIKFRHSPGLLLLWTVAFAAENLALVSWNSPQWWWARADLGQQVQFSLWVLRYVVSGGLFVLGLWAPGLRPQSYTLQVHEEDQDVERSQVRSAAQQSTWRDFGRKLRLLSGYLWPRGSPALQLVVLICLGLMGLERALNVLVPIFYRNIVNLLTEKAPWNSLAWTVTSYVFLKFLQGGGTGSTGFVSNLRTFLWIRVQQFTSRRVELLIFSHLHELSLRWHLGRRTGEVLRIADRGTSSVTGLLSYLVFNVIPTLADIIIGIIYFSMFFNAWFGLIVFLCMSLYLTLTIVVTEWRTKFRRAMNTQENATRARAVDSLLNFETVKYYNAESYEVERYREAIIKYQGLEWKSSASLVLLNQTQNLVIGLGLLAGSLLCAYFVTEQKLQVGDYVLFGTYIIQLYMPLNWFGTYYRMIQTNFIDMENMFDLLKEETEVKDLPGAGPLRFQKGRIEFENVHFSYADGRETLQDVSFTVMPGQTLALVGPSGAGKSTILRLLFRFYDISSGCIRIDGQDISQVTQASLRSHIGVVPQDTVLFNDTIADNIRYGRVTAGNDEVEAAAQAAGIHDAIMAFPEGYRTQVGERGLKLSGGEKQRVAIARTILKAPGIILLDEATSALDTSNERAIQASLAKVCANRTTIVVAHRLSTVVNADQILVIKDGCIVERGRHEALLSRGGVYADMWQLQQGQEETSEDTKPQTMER

[16] = AML differentiation inducers, ER-HoxA9 marrow cells – cell-based, GFP/MAC1 double positive, flow cytometry, validation set, primary screen (AID 588685;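 active means differentiation response of at least 50%, scaled between solvent and reference control, from cells with both markers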;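 further: compound exposure lasts four days before antibody staining and flow analysis; 0% = DMSO wells and 100% = 5 µM fulvestrant positive control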); conditions: stronger effect = higher value, normalized: vehicle 0, fulvestrant 100

CCc1nc2ccccc2n1Cc1ccc(OC)c(OC)c1
60.7%: double positive events [6]
inactive: percent of DMSO control GFP [1] 98.1% | GFP response vs DMSO [2] 99.6% | percent response of DMSO control [3] 95.7% | GFP response vs DMSO [4] 107% | GFP response, % of DMSO [5] 109% | vesicle binding response [6] 132% | inhibition [7] 3.14% | superoxide response (% of plate) [8] 105% | aptamer binding inhibition [9] 3% | response [10] -19% | inhibition [11] 7.51% | response [12] 2.99% | binding (% of control) [13] 89.6% | efflux inhibition (fraction of control) [14] 0 | inhibition [15] 2% | differentiation response [16] 18.7%

Cc1ccc(C(=O)COC(=O)c2cnccn2)cc1[N+](=O)[O-]
58.1%: double positive events [6]
inactive: percent of DMSO control GFP [1] 99.1% | GFP response vs DMSO [2] 99.6% | percent response of DMSO control [3] 110% | GFP response vs DMSO [4] 82% | GFP response, % of DMSO [5] 82.5% | vesicle binding response [6] 226% | inhibition [7] -18.2% | superoxide response (% of plate) [8] 97.6% | aptamer binding inhibition [9] 4% | response [10] -3.42% | inhibition [11] -6.78% | response [12] -1.08% | binding (% of control) [13] 103% | efflux inhibition (fraction of control) [14] 0.01 | inhibition [15] 12% | differentiation response [16] -21.6%

CCC(=O)O[C@]1(C(=O)CCl)[C@@H](C)C[C@H]2[C@@H]3CCC4=CC(=O)C=C[C@]4(C)[C@@]3(F)[C@@H](O)C[C@@]21C
64.6%: double positive events [6]
active: efflux inhibition (fraction of control) [14] 1.03
inactive: percent of DMSO control GFP [1] 99.8% | GFP response vs DMSO [2] 103% | percent response of DMSO control [3] 106% | GFP response vs DMSO [4] 91.5% | GFP response, % of DMSO [5] 106% | vesicle binding response [6] 228% | inhibition [7] -9.13% | superoxide response (% of plate) [8] 120% | aptamer binding inhibition [9] 4% | response [10] 11.3% | inhibition [11] 3.88% | response [12] -2.3% | binding (% of control) [13] 97.9% | inhibition [15] -10% | differentiation response [16] -13.3%

COc1ccc2nc(C)cc(Nc3ccccc3O)c2c1
inactive: percent of DMSO control GFP [1] 94.2% | GFP response vs DMSO [2] 108% | percent response of DMSO control [3] 90.1% | GFP response vs DMSO [4] 115% | GFP response, % of DMSO [5] 99.4% | vesicle binding response [6] 120% | inhibition [7] -7.25% | superoxide response (% of plate) [8] 91.3% | aptamer binding inhibition [9] -3% | response [10] 7.69% | inhibition [11] 3.21% | response [12] 1.21% | binding (% of control) [13] 101% | efflux inhibition (fraction of control) [14] 0.01 | inhibition [15] 9% | differentiation response [16] -20%
58%: double positive events [6]
